Results reported in PubChem BioAssay (NCI).
The panel holds about 83,000 compounds, 20% with a hit somewhere; the sample as a whole holds those more often.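 48-hour exposure, single concentration, 96-well plates; percent growth endpoint where 0 means no net growth. Active: below 10.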 Unmarked numbers belong to inactive results. Calls of active or inactive are those of the source.

Experiments:
Experiment in all cases: NCI-60 one-dose screen, 48 h (100 = growth as untreated, 0 = no growth, -100 = all killed)
Settings in all cases: 10 µM unless noted
NCI-H23 lung = tested on: NCI-H23 lung
NCI-H322M lung = tested on: NCI-H322M lung
HOP-62 NSCLC = tested on: HOP-62 NSCLC
NCI-H460 lung = tested on: NCI-H460 lung
HOP-92 NSCLC = tested on: HOP-92 NSCLC
NCI-H522 lung = tested on: NCI-H522 lung
A549/ATCC NSCLC = tested on: A549/ATCC NSCLC
786-0 renal = tested on: 786-0 renal
COLO 205 colon = tested on: COLO 205 colon

Compound	growth (NCI-H23 lung)	growth (NCI-H322M lung)	growth (HOP-62 NSCLC)	growth (NCI-H460 lung)	growth (HOP-92 NSCLC)	growth (NCI-H522 lung)	growth (A549/ATCC NSCLC)	growth (786-0 renal)	growth (COLO 205 colon)
COC(=O)N[C@H]1CCc2cc(OC)c(OC)c(OC)c2-c2ccc(SC)c(=O)cc21	23.3%	29.8%	23.4%	2.04% (active)	15.2%	-17.9% (active)	13.6%	14.1%	-18.6% (active)
COc1ccc(Cc2nc3cc(OC)c(OC)cc3c(=O)[nH]2)cc1	59.6%	167%	140%	89.4%	108%	52.1%	-5.67% (active)	86.9%	68.5%
Clc1ccc(C2CC(c3cccc(Nc4ccncc4)c3)=NN2c2cc(Cl)cc(Cl)c2)cc1 (configuration not stated)	79.6%	81.6%	68.5%	-68% (active)	71.3%	89.1%	47.6%	-88.5% (active)	-58% (active)
CCOC(=O)c1cnc2c(cnn2CC)c1NN=C(C)C	96.5%	94.6%	76.6%	106%	73.9%	74.4%	96.2%	86.5%	113%
N#CSCC1CC(O)(c2ccccc2)C(c2ccccc2)C(c2ccc(F)cc2)O1 (configuration not stated)	7.22% (active)	60.4%	60.3%	25.2%	1.42% (active)	25.2%	63.1%	3.08% (active)	22.1%
Cc1cn(-c2cc(C(=O)Nc3cccc(C#Cc4cccc5[nH]nc(N)c45)c3)cc(C(F)(F)F)c2)cn1	44.1%	68.4%	45.1%	40.6%	26.4%	51.7%	63.2%	66.7%	13.8%
CC(=O)NCCCS(=O)(=O)O	101%	107%	105%	101%	82.2%	83.4%	114%	99.6%	105%
NC(=O)C1(N2CCCCC2)CCN(CCCC(=O)c2ccc(F)cc2)CC1	31.6%	52.5%	38.3%	11.9%	92.5%	-30.2% (active)	79.3%	49.8%	13.9%
CS(=O)(=O)OCCN(CCOS(C)(=O)=O)c1ccc(/C=N/Nc2ccc([N+](=O)[O-])cc2[N+](=O)[O-])cc1	73.6%	94.5%	92.8%	37.5%	71.8%	91.5%	80.8%	101%	90%
O=C(N/N=C/c1cccc(O)c1)c1ccccc1Nc1cccc(C(F)(F)F)c1	96.4%	77.9%	73%	102%		90.3%	29.1%	43.5%	117%
COc1ccc(CNCCN2C(=O)c3ccc4c5c(ccc(c35)C2=O)C(=O)N(CCNCc2ccc(OC)cc2)C4=O)cc1	-52.5% (active)	-74.2% (active)	-33.8% (active)	-78.8% (active)	-46.8% (active)	-80.9% (active)	-84.1% (active)	-76.5% (active)	-40.9% (active)
CCC(C)C(N)C(=O)NNc1n[nH]c(=S)n1N (configuration not stated)	102%	105%	105%	103%	97.6%	89%	102%	102%	116%
C=C(C)[C@@H]1CC[C@]2(CO)CC[C@]3(C)[C@H](CC[C@@H]4[C@@]5(C)CCCNC(C)(C)[C@@H]5CC[C@]43C)[C@@H]12	62.6%	69.8%	79%	-54.4% (active)	82%	64.2%	44.9%	30.2%	-63.5% (active)
COc1ccc(/C=N/NC(=O)c2cccc3cc[nH]c23)cc1O	55.7%	49.8%	36.3%	7.44% (active)	57.2%	54.8%	50.5%	30.9%	55.7%
FCc1nc2nc(Cl)c(Cl)nc2[nH]1	99.3%		94.8%	108%		95.9%	98.9%	103%	109%
